Assay outcomes: PubChem BioAssay, several laboratories
Rows were chosen to be rich in hits. Some 3.5% of all compounds tested hit in one or more screens of this group.
TROY signal inh: TROY signaling inhibition; Q293 LMP1-TROYcd NF-kB luciferase reporter, 4 h; inhibition, % at 10 µM; 360,000 tested, 0.98% active; AID 1347056;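 active = compounds whose plate-normalised and pattern-corrected inhibition of the luciferase reporter signal at the single screening dose is 50% or more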
PPC-1+TRAIL kill: compounds killing PPC-1 cancer cells with TRAIL present (potentiator screen, no TRAIL-free arm); PPC-1 cells + TRAIL, ATPLite viability luminescence; cell killing (% activity), % at 4 µM or 5 µM; 220,000 tested, 0.41% active;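 active = cell killing above 50% in the first pass at 4 µM, then a duplicate retest at 5 µM averaging 50% or more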;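 note: plate controls were cells with TRAIL plus DMSO for no effect and medium-only wells lacking cells for full effect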
TWEAK-Fn14 inh: blocks TWEAK-Fn14 interaction in a reporter cell assay. AID 1159606. 360,000 tested, 2% active. inhibition, % at 10 µM. TWEAK-stimulated Fn14 reporter cells, luciferase luminescence, 8 h; in the data active = inhibition above about 50%
Platelet DG rel: modulates dense granule release in human platelets | 300,000 tested, 0.22% active | inhibition, %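 (compounds screened at 7.5 µM in platelet-rich plasma)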 | human platelet-rich plasma, SFLLRN dense granule ATP release, luminescence | AID 1663;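 active = mean replicate score, as percent of positive control, at or above 50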
C8 TRAIL sens: sensitizes caspase-8 expressing cells to TRAIL; 360,000 tested, 1% active; inhibition (viability loss, TRAIL sensitization), % at 10 µM; NB7+C8 cells + TRAIL, ATPlite viability luminescence;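 active = compounds causing at least 50% loss of cell viability in the single-dose screen, relative to plate controls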
HSP90 refold inh: inhibitors of HSP90 luciferase refolding in rabbit reticulocyte lysate | luciferase refolding luminescence, 3 h | inhibition, % at 5.6 µM | 290,000 tested, 0.91% active | AID 1789;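 active = inhibition above the screen-wide mean plus 3 SD, computed separately per campaign, cut at about 16% in these data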;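 note: 0% = DMSO wells and 100% = 60 µM geldanamycin wells; inhibitors lower the luminescence because luciferase stays unfolded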
An asterisk follows results filed as active; x = no result given.

SMILES	TROY signal inh	PPC-1+TRAIL kill	TWEAK-Fn14 inh	Platelet DG rel	C8 TRAIL sens	HSP90 refold inh
CC(Oc1ccc(F)cc1)C(=O)Nc1nc(-c2ccccn2)cs1 (stereo not drawn)	74*	x	-94	-3	8	x
O=C(COc1ccc(Cl)cc1)Nc1ccc(C(=O)O)cc1NC(=O)COc1ccc(Cl)cc1	-15	x	21	18	5	-4
O=C1CC(NNc2nc3ccccc3s2)C(=O)N1c1ccccc1 (stereo not drawn)	61*	5	4	2	-4	-2
O=C(NNC(=O)c1cc(OCC(F)(F)F)ccc1OCC(F)(F)F)c1cccc(C(F)(F)F)c1	-4	-14	-27	-3	52*	-1
CC(C)Cn1c(-c2ccncc2)n[nH]c1=S	5	7	-9	3	8	-3
CCN(c1ccc(C)cc1C)S(=O)(=O)c1nnc(NC(=O)C(C)(C)C)s1	6	x	19	-12	16	2
CC(=O)c1c(C)[nH]c(C(=O)Nc2ccc(N3CCCCCC3)cc2)c1C	46	x	72*	x	-3	x
CC(=O)c1c(C)[nH]c(C(=O)NNC(=O)c2ccc(Br)cc2)c1C	-6	x	-12	x	6	x
CC(C)COc1ccc(C(=O)N(Cc2ccco2)C2CCS(=O)(=O)C2)cc1 (stereo not drawn)	x	16	73*	4	17	2
CCOC(=O)/C(=C\c1ccc(Cl)cc1)c1nc2sc(C)c(C)c2c(=O)[nH]1	53*	-14	104*	-7	13	-4
Cc1cccc(CSc2cccc3cccnc23)c1	-78	22	103*	3	28	-1
COc1ccc2cc3c(N)nn(C(=O)Cc4ccccc4OC)c3nc2c1	35	-13	52*	-7	16	1
COc1ccc(/C=C(\C#N)C(=O)OCC(=O)Nc2ccc(-c3nc4ccc(C)cc4s3)cc2)cc1	9	40	-3	1	54*	1
O=C(NCCN1C(=O)S/C(=C\c2ccc(Cl)c([N+](=O)[O-])c2)C1=O)C1=COCCO1	57*	x	64*	-4	55*	x
COc1cccc(CN2C(=O)C(C)N(C(=O)c3c(F)cccc3F)c3ccccc32)c1 (stereo not drawn)	38	x	74*	-4	20	10
CCc1ccc(-n2cccc2/C=C2/C(=N)N3C(=NC2=O)SN=C3S(C)(=O)=O)cc1	59*	-6	-6	-5	-14	-1
CCOC(=O)c1ccc(N/C=C/C(=O)c2ccco2)cc1	-9	26	-12	7	51*	5
CCC(CC)C(=O)Nc1cccc(SC)c1	x	12	x	0	x	13
Brc1ccc(C2Nc3cccc4cccc(c34)N2)cc1	28	x	21	x	-3	x
CCOc1ccc(CN2C(=O)CC(=O)N(S(=O)(=O)c3ccc(OCC)cc3)C2=O)cc1	6	11	7	-4	-17	-1
CC(Sc1nnc(-c2cccnc2)o1)C(=O)NC1CCCC1 (stereo not drawn)	1	x	-4	x	7	x
O=C(COc1ccccc1)NNc1c2ccccc2nc2ccccc12	-2	8	16	0	13	-2
COc1ccccc1C(=O)NCCNC(=O)c1ccc(C)nc1	3	x	-11	10	11	1
CCCc1cc(-c2nc(N)ncc2-c2ccc3c(c2)OCCCO3)c(O)cc1OC	25	4	34	70*	-11	5
Cn1cccc1Cc1nnc(SCC(=O)N2CCCc3ccccc32)n1-c1ccc(F)cc1	0	28	35	5	-16	-6
SMILES	TROY signal inh	PPC-1+TRAIL kill	TWEAK-Fn14 inh	Platelet DG rel	C8 TRAIL sens	HSP90 refold inh
COc1ccc([C@H]2CC(=O)C[C@@H](CCn3nnc4ccccc43)O2)cc1	-2	x	1	x	-7	x
O=C(c1ccccc1)c1nn(-c2ccccc2)c(=O)cc1-c1ccccc1	3	x	9	x	-3	x
COc1ccc(-c2ccc3c(c2)S(=O)(=O)c2cccc(C(=O)NCCOc4ccccc4Cl)c2C3=O)cc1OC	54*	x	7	x	76*	x
O=[N+]([O-])c1ccc(Cl)cc1Sc1nc2ccccc2o1	-7	8	15	23	-10	-3
CC(=O)N(CCN(C(C)=O)c1ccccc1)c1ccccc1	-10	-8	3	2	-2	0
CCOC(=O)c1c(NC(=S)NNS(=O)(=O)c2ccc(Br)cc2)sc2c1CCCCC2	1	x	27	4	-14	-3
COc1cc(C(=O)Nc2scc(-c3ccc(Br)cc3)c2C(=O)O)cc(OC)c1OC	72*	x	-7	-7	-7	-5
COc1ccccc1CCNC(=O)CSc1ccc(-c2cccs2)nn1	1	-8	-3	0	-4	-3
CCc1ccc(C(=O)CN(C#N)c2nc(C)cc(C)n2)cc1	7	8	62*	-1	6	-1
Nc1nc(=S)c2[nH]cnc2[nH]1	-11	x	25	x	75*	x
COc1cc(CNCCN2CCOCC2)ccc1OCc1ccccc1Cl	x	-7	101*	6	16	2
COc1ccc(-n2c(Cc3cccn3C)nnc2SCC(=O)Nc2ccc(C)c(Cl)c2)cc1	-16	14	52*	2	4	-5
CC(C)COC(=O)N(C)C[C@H]1OCc2cnnn2CCCC(=O)N([C@H](C)CO)C[C@@H]1C	-13	x	15	x	13	x
Cc1ccc(CS(=O)(=O)c2ncc(Cl)c(C(=O)Nc3ccc(OC(F)F)cc3)n2)cc1	79*	x	83*	3	88*	-1
CCN(CC(=O)NCc1ccc(Cl)cc1)C(=O)CN1C(=O)NC(C)(c2ccccc2)C1=O (stereo not drawn)	-25	x	-4	10	3	2
CCC(C)c1ccc(S(=O)(=O)N2CCN(C(C)C(=O)NC3CCCC3)CC2)cc1 (stereo not drawn)	-18	x	87*	x	-4	x
CCOc1ccc(/C=C2/SC(=S)N(n3c(C)ccc3C)C2=O)cc1	-19	4	-1	16	50*	1
O=[N+]([O-])c1ccc(N=Nc2c(Cl)cc(O)cc2Cl)cc1	27	15	87*	73*	41	-2
COc1ccc2cc3cc(C(=O)N4CCN(Cc5ccc6c(c5)OCO6)CC4)oc3nc2c1	54*	32	40	2	-4	-2
